Laboratory results taken from PubChem BioAssay.
Records with an inconclusive call do not appear. A number with no mark means an inactive call.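 Rule for the calls: active = cell viability at or below a set limit in both duplicate runs, the limit being the all-compound median minus 4 SD (cut at about 23% in these data, passing the limit was not always enough); inconclusive = no clear call, values can overlap the other calls; inactive = the rest.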

Assay: viability of HCT116 without oncogenic beta-catenin – human colon tumor cells, pilot screen (AID 823);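 note: 0% = wells killed by 20 µM Hyamine and 100% = untreated DMSO cell wells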
Settings: HCT116 beta-catenin knockout viability, CellTiter-Glo, 60 h; at 10 µM; stronger effect = lower value

Going from `COc1ccc2cc(CCNC(=O)c3c(-c4ccccc4Cl)noc3C)c(=O)[nH]c2c1` to `Cc1cccc(OCc2nnc(SCC(=O)NCCc3ccccc3)o2)c1`, the viability falls from 103% to 98%.

Compared with `CCOc1ccc(S(=O)(=O)N2CCN(S(=O)(=O)c3ccc(OCC)cc3)C(C)C2)cc1` (stereo unspecified), `COc1ccccc1OCC(=O)Nc1ccc(S(=O)(=O)N2CCCCCC2)cc1` is lower in viability: 93% for the first, 83.1% for the second.

Going from `Cc1occc1-c1nnc(SCCCC(=O)c2ccc(F)cc2)n1C` to `CCOc1cccc(C(=O)Nc2nnc(-c3ccco3)s2)c1`, the viability rises from 74.4% to 103%.

First: Cc1ccc(CCN2CC(C(=O)NCc3cccnc3)CC2=O)cc1 (stereo unspecified)
Second: COc1ccc(C(=O)NCC(c2cccnc2)N2CCN(c3ccccc3)CC2)cc1OC (stereo unspecified)
The viability of the first is higher: 104% for the first, 97.6% for the second.

Going from `CCN(c1ccccc1)S(=O)(=O)c1ccc(N)cc1` to `O=C(Cn1ncc2c1-c1ccccc1OC2)Nc1ccc(S(=O)(=O)N2CCCCC2)cc1`, the viability falls from 94.5% to 90.7%.

Going from `c1ccc2c(c1)CCCN2c1nc2ccccc2n2cnnc12` to `O=C(CN1CCN(c2ccccc2F)CC1)c1ccc2cc[nH]c2c1`, the viability rises from 91.2% to 100%.

Compared with `C=C(C)c1cccc(C(C)(C)NC(=O)N2CCN(c3ccccn3)CC2)c1`, `CCOC(=O)N1CCC(NC(=O)C2CCCCN2S(=O)(=O)c2ccc(F)cc2)CC1` (stereo unspecified) is higher in viability: 75.8% for the first, 94% for the second.

Compared with `Cc1ccc(S(=O)(=O)NCc2ccco2)cc1C`, `CC1CCCN(c2ncnc3c2cnn3-c2ccc(Cl)cc2)C1` (stereo unspecified) is lower in viability: 100% for the first, 76% for the second.
